Values joined by “and” are separate entries in the source; they are usually repeats but may differ in a detail not shown here. Equal values may be shown once. Inconclusive results are not listed. Some structures have more than one record in an assay (separate samples or runs), and their calls can disagree. Active and inactive are the calls of the source. Unless noted, the call rests on the fitted dose curve; in most records, active means well fitted curve in the direction sought with a large enough effect; inconclusive means small, poorly fitted or top-dose-only effect, or another doubt; inactive means no such curve, though single readings can be large; an effect the other way counts as inactive or inconclusive.
Assays:
[1] = qHTS Screen of the MIPE 4.0 Collection Against Ewings Sarcoma (TC32) (AID 1259256); further: nearly all actives have a fitted effect of over 45% in size; further: potency means the concentration at half of the fitted maximal effect
Procedure, shortened: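 Compound titrations go onto adherent log-phase cells 4 h after seeding, incubate 48 h at 37C, then CellTiter-Glo luminescence reports viability relative to DMSO and cell-free controls.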

[2] = Identifying Small Molecule Inhibitors of Pancreatic Cancer Stem Cells (SN12C, Adherent) (AID 1259358);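 further: cell survival measured after 48 h of compound exposure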; further: potency means the concentration at half of the fitted maximal effect
Procedure, shortened: (§1)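 Viability is scored by CellTiter-Glo luminescence 48 h after dosing, expressed as percent activity against vehicle and no-cell references. Spheroid formats rely on cells cultured 14 days in stem cell media beforehand.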

[3] = Identifying Small Molecule Inhibitors of Pancreatic Cancer Stem Cells (SN12C, Spheroid) (AID 1259360); conditions: Potency: SN12C spheroid viability; further: potency means the concentration at half of the fitted maximal effect
Procedure, shortened: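 Luminescent ATP readout (CellTiter-Glo) quantifies surviving cells after a 48 h drug incubation. Normalization uses DMSO wells as no inhibition and media-only wells as full inhibition; bortezomib served as positive control.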

[4] = P-glycoprotein substrates identified in KB-8-5-11 adenocarcinoma cell line, qHTS therapeutic library screen (AID 1346987); further: nearly all actives have a fitted effect of over 65% in size; further: potency means the concentration at half of the fitted maximal effect
Procedure, shortened: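 Compounds are pinned in dose-response onto KB-8-5-11 cells (500 cells/well, colchicine-free medium) and left 72 h at 37 degree C. CellTiter-Glo luminescence then yields AC50 values.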

[5] = NS1 protein of Zika virus - qHTS assay to identify small molecule inhibitors in human HEK 293 cells (AID 1347053); further: series mostly up to about 46 µM; nearly all actives have a fitted effect of over 55% in size
Procedure, shortened: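 TR-FRET signal from two anti-ZIKV NS1 antibodies quantified NS1 in HEK 293 cells 24 h after MR766 infection at MOI = 0.5; compounds were added 1 h before virus. Uninfected cells and infected cells defined the NS1 normalization range.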

[6] = qHTS of pediatric cancer cell lines to identify multiple opportunities for drug repurposing: Primary screen for TC32 cells (AID 1347089); further: nearly all actives have a fitted effect of over 60% in size; further: potency means the concentration at half of the fitted maximal effect
Procedure, shortened: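 Luminescent CellTiter-Glo read-out of metabolically active TC32 cells after 48 h compound exposure. Primary: MIPE 11-point, 0.78 nM–46 µM; NPC 8-point, 0.59 nM–46 µM. Confirmatory: 11-point dilutions.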

[7] = qHTS of pediatric cancer cell lines to identify multiple opportunities for drug repurposing: Primary screen for DAOY cells (AID 1347090); further: nearly all actives have a fitted effect of over 55% in size; further: potency means the concentration at half of the fitted maximal effect
Procedure, shortened: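 Eight- or eleven-point concentration series, 48 h treatment at 37 degrees C in growth media; readout CellTiter-Glo luminescence. Potency and efficacy were taken from the concentration-response curves.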

[8] = Identifying Small Molecule Inhibitors of Pancreatic Cancer Stem Cells (A278, Adherent) (AID 1259361); further: nearly all actives have a fitted effect of over 35% in size
Procedure, shortened: as §1

[9] = P-glycoprotein substrates identified in KB-3-1 adenocarcinoma cell line, qHTS therapeutic library screen (AID 1346986); further: nearly all actives have a fitted effect of over 60% in size;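 further: potency means the concentration at half of the fitted maximal effect; potency is for cytotoxicity meaning loss of cell viability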
Procedure, shortened: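 72 h cell-killing screen, 500 cells/well, CellTiter-Glo luminescence. Paired lines KB-3-1/KB-8-5-11; P-gp dependence checked by tariquidar co-treatment and HEK-293 MDR-19 versus empty-vector cells.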

[10] = Identifying Small Molecule Inhibitors of Pancreatic Cancer Stem Cells (Panc1, Adherent) (AID 1259362); conditions: Potency: viability; further: potency means the concentration at half of the fitted maximal effect
Procedure, shortened: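 Cytotoxicity read by CellTiter-Glo luminescence after 48 h compound exposure at 37C; percent activity scaled between DMSO-treated cells and cell-free wells. Spheroid formats used cells pre-formed 14 days in stem cell media on hydrogel.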

[11] = Natriuretic polypeptide receptor (hNpr1) antagonism - Pilot counterscreen GloSensor control cell line (AID 1347045; calls by dose curve; further: series mostly up to about 38 µM)
Procedure, shortened: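 Control counterscreen: luciferase cGMP-biosensor HEK293 cells (no Npr1) received compound for 30 min at room temperature after GloSensor substrate loading. Luminescence was measured before and 20 min after soluble guanylyl cyclase activation by 50 uM nitroprusside.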

[12] = molecular target: T1, Tyrosine-protein phosphatase non-receptor type substrate 1 (Homo sapiens) + Leukocyte surface antigen CD47 (Homo sapiens) (UniProt P78324+Q08722); test: CD47-SIRPalpha protein protein interaction - LANCE assay qHTS validation (AID 1347057; active means well fitted curve in the direction sought with a large enough effect in the signal ratio, with a control signal flat, not every such curve was filed as active; the % refers to the signal ratio; further: series mostly up to about 38 µM)
T1 sequence (P78324 whole entry, looked up, the tested form may be a part): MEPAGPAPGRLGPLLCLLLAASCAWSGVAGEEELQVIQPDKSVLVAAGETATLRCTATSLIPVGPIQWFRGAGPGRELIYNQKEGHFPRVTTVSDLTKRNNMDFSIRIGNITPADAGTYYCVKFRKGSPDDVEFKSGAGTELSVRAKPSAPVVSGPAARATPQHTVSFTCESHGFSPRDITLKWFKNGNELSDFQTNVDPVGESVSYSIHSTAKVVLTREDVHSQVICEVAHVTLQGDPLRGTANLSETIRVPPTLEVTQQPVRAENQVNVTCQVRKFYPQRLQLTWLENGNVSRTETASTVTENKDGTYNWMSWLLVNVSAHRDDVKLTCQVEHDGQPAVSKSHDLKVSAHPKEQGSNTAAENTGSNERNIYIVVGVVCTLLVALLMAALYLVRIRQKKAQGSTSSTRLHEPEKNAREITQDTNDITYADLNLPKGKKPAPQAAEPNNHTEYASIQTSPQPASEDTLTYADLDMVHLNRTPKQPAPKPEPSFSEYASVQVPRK
T1 sequence (Q08722 whole entry, looked up, the tested form may be a part): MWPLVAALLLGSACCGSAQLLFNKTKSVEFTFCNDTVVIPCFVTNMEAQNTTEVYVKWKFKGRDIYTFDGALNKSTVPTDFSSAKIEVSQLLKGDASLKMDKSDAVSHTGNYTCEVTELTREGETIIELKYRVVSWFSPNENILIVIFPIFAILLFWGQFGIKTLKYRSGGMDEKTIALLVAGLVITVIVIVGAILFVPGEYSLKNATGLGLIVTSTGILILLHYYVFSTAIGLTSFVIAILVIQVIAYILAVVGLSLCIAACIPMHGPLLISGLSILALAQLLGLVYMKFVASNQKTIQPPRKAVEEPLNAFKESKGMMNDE
Procedure, shortened: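 Inhibition of soluble CD47/SIRPalpha ectodomain association by titrated compounds, measured as 665/615 nm time-resolved FRET ratio after sequential 30 min room-temperature incubations.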

[13] = molecular target: T1, Tyrosine-protein phosphatase non-receptor type substrate 1 (Homo sapiens) + Leukocyte surface antigen CD47 (Homo sapiens); test: CD47-SIRPalpha protein protein interaction - Alpha assay qHTS validation (AID 1347059);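 further: bead proximity luminescence from CD47 binding SIRPalpha after compound preincubation with SIRPalpha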
Procedure, shortened: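 In PBS (pH 7.4) with 0.05% IGEPAL CA-630, compound is preincubated with biotin-Avi-SIRPalpha ectodomain before His-CD47 ectodomain and affinity beads are added. Light-protected room-temperature incubations; AlphaScreen readout.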

[14] = molecular target: Atrial natriuretic peptide receptor 1 (Homo sapiens) (UniProt P16066); test: Natriuretic polypeptide receptor (hNpr1) antagonism - Pilot screen (AID 1347049; calls by dose curve;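 further: HEK293 cells with hNpr1 and GloSensor cGMP luciferase stimulated by 0.1 nM hNppA; agonist-evoked cGMP luminescence read 20 min after hNppA addition; series mostly up to about 58 µM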)
Atrial natriuretic peptide receptor 1 (Homo sapiens), sequence (P16066 whole entry, looked up): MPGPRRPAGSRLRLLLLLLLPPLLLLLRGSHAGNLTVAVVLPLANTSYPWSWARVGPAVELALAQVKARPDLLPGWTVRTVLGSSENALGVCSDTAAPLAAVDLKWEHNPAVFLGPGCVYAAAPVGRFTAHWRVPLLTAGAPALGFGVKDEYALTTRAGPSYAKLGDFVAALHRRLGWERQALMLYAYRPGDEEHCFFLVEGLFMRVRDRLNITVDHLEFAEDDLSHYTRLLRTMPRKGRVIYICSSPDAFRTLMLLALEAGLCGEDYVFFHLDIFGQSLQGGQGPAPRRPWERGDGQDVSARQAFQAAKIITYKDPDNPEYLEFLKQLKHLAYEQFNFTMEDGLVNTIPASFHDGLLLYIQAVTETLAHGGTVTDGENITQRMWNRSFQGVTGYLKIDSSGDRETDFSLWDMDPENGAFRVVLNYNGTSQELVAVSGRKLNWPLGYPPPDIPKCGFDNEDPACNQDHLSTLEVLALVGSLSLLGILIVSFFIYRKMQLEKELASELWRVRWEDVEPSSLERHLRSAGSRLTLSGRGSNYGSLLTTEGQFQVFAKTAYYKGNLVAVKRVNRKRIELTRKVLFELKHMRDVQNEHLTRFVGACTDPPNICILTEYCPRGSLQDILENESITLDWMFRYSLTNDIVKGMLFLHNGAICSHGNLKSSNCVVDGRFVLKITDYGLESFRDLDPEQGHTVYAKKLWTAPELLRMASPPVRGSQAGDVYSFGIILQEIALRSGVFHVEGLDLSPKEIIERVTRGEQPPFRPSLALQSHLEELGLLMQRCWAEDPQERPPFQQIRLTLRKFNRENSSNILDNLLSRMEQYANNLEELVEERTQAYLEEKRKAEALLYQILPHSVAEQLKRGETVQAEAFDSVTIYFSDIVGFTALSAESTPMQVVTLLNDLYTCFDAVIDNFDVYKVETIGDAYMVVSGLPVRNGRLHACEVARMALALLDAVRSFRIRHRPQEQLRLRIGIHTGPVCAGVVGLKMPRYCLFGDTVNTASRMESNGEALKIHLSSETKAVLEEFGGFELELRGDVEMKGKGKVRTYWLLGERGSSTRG
Procedure, shortened: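 Cells expressing receptor plus cGMP biosensor are seeded and incubated overnight at 37C, then loaded with GloSensor reagent (2% final) at room temperature for 2 h. Library compounds go on for 30 min. A pre-read precedes agonist (hNppA, 0.1 nM final) and a 20-min readout.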

[15] = molecular target: Atrial natriuretic peptide receptor 2 (Homo sapiens) (UniProt P20594); test: Natriuretic polypeptide receptor (hNpr2) antagonism - Pilot subtype selectivity assay (AID 1347050; calls by dose curve)
Atrial natriuretic peptide receptor 2 (Homo sapiens), sequence (P20594 whole entry, looked up): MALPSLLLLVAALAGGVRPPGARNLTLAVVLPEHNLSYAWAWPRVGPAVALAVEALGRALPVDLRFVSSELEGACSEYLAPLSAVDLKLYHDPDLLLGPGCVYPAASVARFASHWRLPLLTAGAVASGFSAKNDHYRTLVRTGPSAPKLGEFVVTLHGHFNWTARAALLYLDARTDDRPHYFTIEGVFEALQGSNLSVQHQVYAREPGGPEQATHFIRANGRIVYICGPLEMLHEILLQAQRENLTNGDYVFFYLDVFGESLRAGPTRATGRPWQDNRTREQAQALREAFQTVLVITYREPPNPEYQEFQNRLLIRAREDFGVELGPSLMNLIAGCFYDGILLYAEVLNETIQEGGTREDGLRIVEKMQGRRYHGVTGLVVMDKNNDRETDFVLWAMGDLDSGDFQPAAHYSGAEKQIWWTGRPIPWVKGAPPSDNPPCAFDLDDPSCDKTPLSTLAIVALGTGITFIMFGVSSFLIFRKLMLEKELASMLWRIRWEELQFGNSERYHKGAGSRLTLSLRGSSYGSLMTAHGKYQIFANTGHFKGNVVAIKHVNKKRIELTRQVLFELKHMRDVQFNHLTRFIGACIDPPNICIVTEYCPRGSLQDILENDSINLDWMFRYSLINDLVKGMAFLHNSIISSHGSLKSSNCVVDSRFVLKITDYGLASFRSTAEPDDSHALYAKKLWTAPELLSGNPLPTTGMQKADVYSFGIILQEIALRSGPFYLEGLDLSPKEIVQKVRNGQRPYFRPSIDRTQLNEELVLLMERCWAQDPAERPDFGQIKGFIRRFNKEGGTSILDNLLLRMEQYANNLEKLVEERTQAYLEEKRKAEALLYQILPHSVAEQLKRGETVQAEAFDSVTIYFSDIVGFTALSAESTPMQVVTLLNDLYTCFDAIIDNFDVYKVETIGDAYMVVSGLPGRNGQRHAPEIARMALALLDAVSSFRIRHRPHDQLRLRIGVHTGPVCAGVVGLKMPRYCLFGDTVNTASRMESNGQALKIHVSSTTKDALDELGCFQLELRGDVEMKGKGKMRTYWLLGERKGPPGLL
Procedure, shortened: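 Read-out: GloSensor luminescence (CCD imager), baseline vs post-stimulation. HEK293 cells expressing hNpr2; compounds pre-incubated 30-50 min at ambient temperature; hNppC 1 nM final, 20 min.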

[16] = molecular target: T1, Tyrosine-protein phosphatase non-receptor type substrate 1 (Homo sapiens) + Leukocyte surface antigen CD47 (Homo sapiens); test: CD47-SIRPalpha protein protein interaction - HTRF assay qHTS validation (AID 1347058; active means well fitted curve in the direction sought with a large enough effect in the signal ratio, not every such curve was filed as active; the % refers to the signal ratio; further: series mostly up to about 38 µM)
Procedure, shortened: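 Soluble extracellular domains (6His-CD47, Avi-tag-biotinylated SIRPalpha) in PBS pH 7.4 with 0.05% IGEPAL CA-630. Compounds were preincubated 30 min at RT with CD47 and anti-His-Eu, then SIRPalpha and SAV-XL665 were added. TR-FRET 665/615 ratio.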

[17] = qHTS assay to identify small molecule inhibitors of chordoma cells - UCH-2 (AID 1259356); further: series mostly up to about 46 µM

CC1(C)CNc2cc(NC(=O)c3cccnc3NCc3ccncc3)ccc21
active: Potency [1] 5.26 µM | Potency [6] 26.2 µM | Potency [7] 1.18 µM
inactive: Potency [2] | Potency [3] | Potency [4] | Potency [5]

CC(C)OC(=O)C1=CN(C(=O)c2ccc(F)c(F)c2)CC(C)(C)c2c1[nH]c1ccccc21
inactive: Potency [1] | Potency [2] | Potency [3] | IC50 (viability decrease) [8] | Potency [4] | Potency [6] | Potency [7]

Cc1cc(SCc2sc(-c3ccc(C(F)(F)F)cc3)nc2C)ccc1OCC(=O)O
active: Potency [1] 5.26 µM
inactive: Potency [2] | Potency [3] | Potency [9] | Potency [4] | Potency [5] | Potency [6] | Potency [7]

O=C1CCCC2=C1C(c1[nH]ncc1Cl)N=C(Nc1nc3ccccc3o1)N2 (stereo unspecified)
inactive: Potency [1] | Potency [2] | Potency [3] | Potency [10] | Potency [9] | Potency [5] | Potency [6] | Potency [7]

Cc1c(CCOc2ccc(C(=O)O)cc2)c2cc(Cl)ccc2n1C(c1ccccc1)c1ccccc1
inactive: Potency [2] | Potency [3] | IC50 (viability decrease) [8] | Potency [4] | Potency [5] | Potency [6]
active: Potency [1] 10.5 µM

O=C(Nc1nc2ccccc2n1CCN1CCOCC1)c1cccc([N+](=O)[O-])c1
inactive: Potency [2] | Potency [9] | Potency [4] | outcome [11] | Potency [5] | outcome [12] | outcome [13] | Potency [6]
active: Potency [1] 18.7 µM | Potency [7] 7.43 µM

CN[C@@H](C)C(=O)N[C@H]1CCCC[C@H]2CC[C@@H](C(=O)N[C@@H](c3ccccc3)c3cn(CCCCc4ccc(CCCCn5cc([C@@H](NC(=O)[C@@H]6CC[C@@H]7CCCC[C@H](NC(=O)[C@H](C)NC)C(=O)N76)c6ccccc6)nn5)cc4)nn3)N2C1=O
active: Potency [1] 18.7 µM
inactive: Potency [2] | Potency [3] | Potency [5] | Potency [6]

Cc1cccc(-c2nn(C(=S)Nc3ccccc3)cc2-c2ccnc3ccccc23)n1
inactive: Potency [1] | Potency [2] | Potency [10] | Potency [9] | Potency [4] | Potency [5] | Potency [6] | Potency [7]

COc1cc2nccc(Oc3ccc(NC(=O)NC4CC4)c(Cl)c3)c2cc1C(N)=O
active: Potency [1] 1.05 µM | Potency [2] 18.7 µM | Potency [7] 4.69 µM
inactive: Potency [3] | Potency [10] | Potency [9] | Potency [4]

CN(C)c1ccc(C2Nc3ccc4ccccc4c3C3=C2C(=O)CC(C)(C)C3)cc1Br (stereo unspecified)
inactive: Potency [2] | Potency [3] | Potency [4] | Potency [6] | Potency [7]
active: Potency [1] 16.6 µM

C[C@]1(c2nc3c(C(N)=O)cccc3[nH]2)CCCN1
inactive: Potency [2] | Potency [4] | Potency [5] | Potency [6]
active: Potency [1] 18.7 µM | IC50 (viability decrease) [8] 18.7 µM

Cc1n[nH]c(C)c1Cc1sc2c(c1C(=O)N1C[C@H](O)CO1)c(=O)n(C)c(=O)n2CC(C)C
active: Potency [1] 0.105 µM
inactive: Potency [2] | Potency [3] | Potency [9] | Potency [4] | Potency [5] | Potency [7]

CC(C)C[C@H](NC(=O)[C@@H](O)[C@H](N)Cc1ccccc1)C(=O)O
active: Potency [1] 23.5 µM
inactive: Potency [2] | Potency [3] | IC50 (viability decrease) [8] | outcome [11] | outcome [14] | Potency [15] | outcome [16] | outcome [13] | Potency [6]

CS(=O)(=O)c1ccc(C(=O)Nc2ccc(Cl)c(-c3ccccn3)c2)c(Cl)c1
inactive: Potency [1] | Potency [2] | Potency [3] | Potency [4] | Potency [5] | Potency [6] | Potency [7]

CNC(=O)c1ccc(N2C(=S)N(c3ccc(C#N)c(C(F)(F)F)c3)C(=O)C2(C)C)cc1F
inactive: Potency [1] | Potency [2] | Potency [10] | Potency [5] | Potency [6] | Potency [7]
active: IC50 (viability decrease) [8] 23.5 µM

CCOc1cc(C=C2C(=O)N(c3ccccc3)N=C2C)cc(Cl)c1OCC(=O)OC
inactive: Potency [2] | Potency [3] | Potency [4] | Potency [6]
active: Potency [1] 5.9 µM

Nc1nccc(-c2ccc3noc(-c4ccc(Cl)cc4)c3c2)n1
active: Potency [1] 23.5 µM
inactive: Potency [2] | Potency [3] | Potency [4] | Potency [5] | Potency [6]

OC[C@H](Cc1ccccc1)Nc1nc(Oc2ccc3c(c2)CCC3)nc2c1ncn2Cc1ccc(-c2ccccc2)cc1
inactive: Potency [2] | Potency [6]
active: Potency [1] 6.62 µM | Potency [10] 1.32 µM | Potency [7] 11.8 µM

Cn1cc(-c2ccc3nnc(C(F)(F)c4ccc5ncccc5c4)n3n2)cn1
active: Potency [1] 0.833 µM
inactive: Potency [2] | IC50 (viability decrease) [8] | Potency [4] | Potency [5] | Potency [6] | Potency [7]

COc1ccc(-c2oc3cc(OC)ccc3c2C(=O)c2ccc(C#N)cc2)cc1
inactive: Potency [1] | Potency [2] | Potency [3] | Potency [9] | Potency [4] | Potency [5] | Potency [6]

CC(=O)NC(C)c1ccc(Oc2ccc(OC(C)C)cc2)cc1 (stereo unspecified)
active: Potency [10] 4.69 µM
inactive: Potency [1] | Potency [2] | Potency [3] | Potency [6]

Cn1c(=O)c(F)c(Nc2ccc(I)cc2F)c2c(=O)n(C[C@@H](O)CO)cnc21
active: Potency [2] 0.418 µM | Potency [3] 8.33 µM | Potency [7] 18.7 µM
inactive: Potency [1] | Potency [4] | Potency [6]

CCOc1cc(N2CCC(O)CC2)ccc1Nc1ncc2c(n1)N(C)c1ccccc1C(=O)N2C
active: Potency [1] 16.6 µM | Potency [9] 8.2 µM | Potency [4] 18.4 µM | Potency [6] 23.4 µM
inactive: Potency [5]

CCCc1nc2c(C)cc(-c3nc4ccccc4n3C)cc2n1Cc1ccc(-c2ccccc2C(=O)O)cc1
inactive: outcome [17] | Potency [2] | Potency [3] | IC50 (viability decrease) [8] | Potency [10] | Potency [4] | Potency [5] | Potency [6] | Potency [7]

CCN(CC)CCCC(C)Nc1nc(C)cc(Nc2ccc3nc(C)cc(N)c3c2)n1 (stereo unspecified)
inactive: Potency [2] | Potency [3] | IC50 (viability decrease) [8] | Potency [9] | Potency [5] | Potency [6] | Potency [7]

COc1ccc(-c2ccc3c(N4CCOC[C@H]4C)nc(N4CCOC[C@H]4C)nc3n2)cc1CO
active: Potency [1] 0.0264 µM | Potency [2] 0.0148 µM | Potency [6] 0.165 µM

COc1ccc(C2=N[C@H](c3ccc(Cl)cc3)[C@H](c3ccc(Cl)cc3)N2C(=O)N2CCNC(=O)C2)c(OC(C)C)c1
active: Potency [1] 16.6 µM | IC50 (viability decrease) [8] 18.7 µM | Potency [7] 23.5 µM
inactive: Potency [3] | Potency [10] | Potency [6]

COc1ccc([C@@H]2CC(=O)c3c(O)cc(O[C@@H]4O[C@H](CO[C@@H]5O[C@@H](C)[C@H](O)[C@@H](O)[C@@H]5O)[C@@H](O)[C@H](O)[C@@H]4O)cc3O2)cc1O
inactive: Potency [9] | Potency [5] | Potency [6] | Potency [7]
inactive and 23.5 µM (active): Potency [1]

COc1cc(Nc2ncc3c(n2)-c2ccc(Cl)cc2C(c2c(F)cccc2OC)=NC3)ccc1C(=O)O
active: Potency [1] 0.059 µM | Potency [9] 0.103 µM | Potency [4] 0.0833 µM | Potency [6] 0.186 µM
inactive: Potency [3] | Potency [5]

CCN(CCCO)CCCOc1ccc2c(Nc3cc(CC(=O)Nc4cccc(F)c4)[nH]n3)ncnc2c1
inactive: Potency [2] | Potency [3]

C[C@]12CC[C@H](O)CC1=CC[C@@H]1[C@H]2CC[C@]2(C)C(c3cccnc3)=CC[C@H]12
inactive: Potency [2] | Potency [3] | IC50 (viability decrease) [8] | Potency [4] | Potency [5] | Potency [6] | Potency [7]

From PubChem BioAssay (NCATS)
